# Data: paper PMC7862700, “An all-to-all approach to the identification of sequence-specific readers for epigenetic DNA modifications on cytosine”
# How the values were obtained:
# Test in all cases: DAPPL (digital affinity profiling via proximity ligation, sequencing); 10 mM Tris-HCl pH 7.5, 50 mM NaCl, 1 mM DTT, 4% glycerol, room temperature, 30 min; GST-TFs on glutathione beads, 16-mer random dsDNA library, 0.1% formaldehyde crosslink after washing; high values mean tight binding
# FEV = target: T1, FEV (Homo sapiens, UniProt Q99581 1-238); conditions: protein: recombinant; tags: N-terminal GST; dsDNA, one strand shown
# T1 sequence: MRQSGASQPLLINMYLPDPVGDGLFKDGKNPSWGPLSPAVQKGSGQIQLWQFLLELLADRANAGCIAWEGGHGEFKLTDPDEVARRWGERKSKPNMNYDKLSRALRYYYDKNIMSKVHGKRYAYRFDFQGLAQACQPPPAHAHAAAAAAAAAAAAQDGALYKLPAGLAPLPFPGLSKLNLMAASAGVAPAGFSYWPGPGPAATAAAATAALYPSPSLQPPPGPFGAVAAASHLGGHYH
# Summary of the method: (§1)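 Pools were built from human transcription factors expressed in yeast as GST fusions, captured on glutathione beads and DNA-barcoded, along with a tag-only sample. Incubation with 200 nmole of a 16-mer random double-stranded DNA library lasted 30 min at room temperature in Tris/NaCl/DTT/glycerol buffer, and was followed by washing, 0.1% formaldehyde crosslinking, proximity ligation, PCR amplification and Illumina NextSeq500 sequencing. Binding signal is the quotient of each hexamer's read frequency for a factor and its frequency for the tag-only sample.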
# ETV5 = ETV5 (Homo sapiens, UniProt P41161 1-510); conditions: protein: recombinant; tags: N-terminal GST; dsDNA, one strand shown
# Summary of the method: as §1
# HSF1 = HSF1 (Homo sapiens, UniProt Q00613 1-529); conditions: protein: recombinant; tags: N-terminal GST; chain copies: 3; dsDNA, one strand shown
# Summary of the method: as §1
# SPIC = target: T2, SPIC (Homo sapiens, UniProt Q8N5J4 1-248); conditions: protein: recombinant; tags: N-terminal GST; dsDNA, one strand shown
# T2 sequence: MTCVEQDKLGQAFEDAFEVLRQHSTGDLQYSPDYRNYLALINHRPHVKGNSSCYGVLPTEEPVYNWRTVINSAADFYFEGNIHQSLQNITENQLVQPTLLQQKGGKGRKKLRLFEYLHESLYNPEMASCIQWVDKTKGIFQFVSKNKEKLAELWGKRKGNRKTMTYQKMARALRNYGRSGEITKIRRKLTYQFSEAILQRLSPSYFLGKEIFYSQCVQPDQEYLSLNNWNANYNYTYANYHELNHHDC
# Summary of the method: as §1
# ELF4 = ELF4 (Homo sapiens, UniProt Q99607 1-663); conditions: protein: recombinant; tags: N-terminal GST; dsDNA, one strand shown
# Summary of the method: as §1
# ELK4 = target: T3, ELK4 (Homo sapiens, UniProt P28324-2 1-405); conditions: protein: recombinant; tags: N-terminal GST; dsDNA, one strand shown
# T3 sequence: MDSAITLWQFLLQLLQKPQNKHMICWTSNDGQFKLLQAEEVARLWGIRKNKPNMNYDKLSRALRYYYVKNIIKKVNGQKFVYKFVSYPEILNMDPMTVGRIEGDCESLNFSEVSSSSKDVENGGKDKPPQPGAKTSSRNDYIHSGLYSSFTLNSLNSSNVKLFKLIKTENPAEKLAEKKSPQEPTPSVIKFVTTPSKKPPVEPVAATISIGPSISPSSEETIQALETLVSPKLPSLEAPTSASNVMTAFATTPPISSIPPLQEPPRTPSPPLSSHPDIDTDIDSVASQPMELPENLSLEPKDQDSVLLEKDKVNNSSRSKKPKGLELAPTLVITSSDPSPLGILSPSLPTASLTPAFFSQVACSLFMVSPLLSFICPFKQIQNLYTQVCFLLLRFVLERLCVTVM
# Summary of the method: as §1
# ETV2 = target: T4, ETV2 (Homo sapiens, UniProt O00321 1-342); conditions: protein: recombinant; tags: N-terminal GST; dsDNA, one strand shown
# T4 sequence: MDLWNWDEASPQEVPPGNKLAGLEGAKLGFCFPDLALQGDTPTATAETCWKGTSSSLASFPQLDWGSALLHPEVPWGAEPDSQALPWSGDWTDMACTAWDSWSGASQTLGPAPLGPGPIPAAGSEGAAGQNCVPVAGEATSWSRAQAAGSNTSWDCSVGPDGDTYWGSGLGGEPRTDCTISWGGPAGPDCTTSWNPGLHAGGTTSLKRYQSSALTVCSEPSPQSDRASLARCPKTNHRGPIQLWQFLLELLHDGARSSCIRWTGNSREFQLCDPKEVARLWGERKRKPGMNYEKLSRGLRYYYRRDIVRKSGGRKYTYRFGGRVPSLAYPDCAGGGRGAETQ
# Summary of the method: as §1
# ELF3 = target: T5, ELF3 (Homo sapiens, UniProt P78545 1-371); conditions: protein: recombinant; tags: N-terminal GST; dsDNA, one strand shown
# T5 sequence: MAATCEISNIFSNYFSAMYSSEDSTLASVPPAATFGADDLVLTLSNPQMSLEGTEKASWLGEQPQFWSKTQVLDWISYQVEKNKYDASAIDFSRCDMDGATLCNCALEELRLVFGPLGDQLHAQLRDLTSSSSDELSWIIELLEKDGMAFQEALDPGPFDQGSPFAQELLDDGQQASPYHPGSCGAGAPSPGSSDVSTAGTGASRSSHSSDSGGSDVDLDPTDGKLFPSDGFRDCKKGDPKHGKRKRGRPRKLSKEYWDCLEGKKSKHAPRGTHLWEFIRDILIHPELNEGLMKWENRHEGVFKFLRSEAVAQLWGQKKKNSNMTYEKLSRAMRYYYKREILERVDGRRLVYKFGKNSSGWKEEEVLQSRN
# Summary of the method: as §1
# CRX = CRX (Homo sapiens, UniProt O43186 1-299); conditions: protein: recombinant; tags: N-terminal GST; dsDNA, one strand shown
# Summary of the method: as §1
# ETV1 = ETV1 (Homo sapiens, UniProt P50549 1-477); conditions: protein: recombinant; tags: N-terminal GST; dsDNA, one strand shown
# Summary of the method: as §1
# ERF = target: T6, ERF (Homo sapiens, UniProt P50548 1-548); conditions: protein: recombinant; tags: N-terminal GST; dsDNA, one strand shown
# T6 sequence: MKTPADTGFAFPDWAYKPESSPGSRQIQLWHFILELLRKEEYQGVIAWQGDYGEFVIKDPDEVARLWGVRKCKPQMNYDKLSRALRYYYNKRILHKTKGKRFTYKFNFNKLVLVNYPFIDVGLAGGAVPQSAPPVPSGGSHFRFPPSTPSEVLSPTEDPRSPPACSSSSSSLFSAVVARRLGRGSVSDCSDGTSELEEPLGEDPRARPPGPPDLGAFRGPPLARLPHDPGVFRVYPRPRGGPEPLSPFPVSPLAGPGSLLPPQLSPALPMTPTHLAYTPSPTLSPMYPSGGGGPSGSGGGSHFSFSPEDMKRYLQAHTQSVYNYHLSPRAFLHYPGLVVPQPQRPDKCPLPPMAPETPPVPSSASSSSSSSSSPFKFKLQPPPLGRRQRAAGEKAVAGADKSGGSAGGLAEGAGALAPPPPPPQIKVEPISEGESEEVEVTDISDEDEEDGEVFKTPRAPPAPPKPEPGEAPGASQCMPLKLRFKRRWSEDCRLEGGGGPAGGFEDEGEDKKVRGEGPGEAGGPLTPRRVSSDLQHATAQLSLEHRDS
# Summary of the method: as §1
# ETV3L = target: T7, ETV3L (Homo sapiens, UniProt Q6ZN32 1-361); conditions: protein: recombinant; tags: N-terminal GST; dsDNA, one strand shown
# T7 sequence: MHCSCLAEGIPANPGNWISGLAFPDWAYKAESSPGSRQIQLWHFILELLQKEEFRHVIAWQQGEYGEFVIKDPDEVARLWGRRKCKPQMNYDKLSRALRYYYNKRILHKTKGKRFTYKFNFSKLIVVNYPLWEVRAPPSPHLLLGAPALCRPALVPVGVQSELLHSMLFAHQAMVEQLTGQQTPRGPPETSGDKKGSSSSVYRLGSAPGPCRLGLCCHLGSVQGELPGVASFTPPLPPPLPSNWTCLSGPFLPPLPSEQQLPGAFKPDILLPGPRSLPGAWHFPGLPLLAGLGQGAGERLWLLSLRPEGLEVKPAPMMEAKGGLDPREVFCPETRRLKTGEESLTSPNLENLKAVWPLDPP
# Summary of the method: as §1
# ETS2 = target: T8, ETS2 (Homo sapiens, UniProt P15036 1-469); conditions: protein: recombinant; tags: N-terminal GST; dsDNA, one strand shown
# T8 sequence: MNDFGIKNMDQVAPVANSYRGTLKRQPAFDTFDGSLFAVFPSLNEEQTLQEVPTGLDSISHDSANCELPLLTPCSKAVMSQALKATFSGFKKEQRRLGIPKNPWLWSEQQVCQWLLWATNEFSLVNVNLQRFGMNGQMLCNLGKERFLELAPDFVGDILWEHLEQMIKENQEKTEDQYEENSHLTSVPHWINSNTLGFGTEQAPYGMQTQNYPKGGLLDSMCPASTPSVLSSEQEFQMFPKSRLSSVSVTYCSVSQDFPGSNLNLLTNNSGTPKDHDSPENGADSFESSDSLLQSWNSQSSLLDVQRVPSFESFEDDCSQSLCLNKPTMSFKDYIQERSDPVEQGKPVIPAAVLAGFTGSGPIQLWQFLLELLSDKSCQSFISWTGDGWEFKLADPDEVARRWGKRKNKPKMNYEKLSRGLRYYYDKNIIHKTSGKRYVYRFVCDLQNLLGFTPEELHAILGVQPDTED
# Summary of the method: as §1
# SPDEF = target: T9, SPDEF (Homo sapiens, UniProt O95238 1-335); conditions: protein: recombinant; tags: N-terminal GST; dsDNA, one strand shown
# T9 sequence: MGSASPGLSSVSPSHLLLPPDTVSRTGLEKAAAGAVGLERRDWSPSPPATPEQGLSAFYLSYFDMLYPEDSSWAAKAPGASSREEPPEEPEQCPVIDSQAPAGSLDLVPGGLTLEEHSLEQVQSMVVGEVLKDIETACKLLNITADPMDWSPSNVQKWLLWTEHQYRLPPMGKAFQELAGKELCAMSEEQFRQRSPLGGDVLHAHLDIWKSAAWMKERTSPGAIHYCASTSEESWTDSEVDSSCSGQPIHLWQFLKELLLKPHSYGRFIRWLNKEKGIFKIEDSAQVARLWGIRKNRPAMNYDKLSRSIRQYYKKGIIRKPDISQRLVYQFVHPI
# Summary of the method: as §1
# ETV7 = target: T10, ETV7 (Homo sapiens, UniProt Q9Y603 1-341); conditions: protein: recombinant; tags: N-terminal GST; dsDNA, one strand shown
# T10 sequence: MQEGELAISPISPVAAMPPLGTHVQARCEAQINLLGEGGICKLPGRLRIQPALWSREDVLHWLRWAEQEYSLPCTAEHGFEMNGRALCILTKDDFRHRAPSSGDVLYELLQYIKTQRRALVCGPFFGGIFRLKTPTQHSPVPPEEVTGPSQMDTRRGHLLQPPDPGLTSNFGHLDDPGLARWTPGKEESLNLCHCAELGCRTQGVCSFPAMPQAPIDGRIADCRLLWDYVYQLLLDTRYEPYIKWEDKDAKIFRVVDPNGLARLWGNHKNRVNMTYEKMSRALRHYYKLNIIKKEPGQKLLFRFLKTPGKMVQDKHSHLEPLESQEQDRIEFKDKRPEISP
# Summary of the method: as §1
# ELF5 = target: T11, ELF5 (Homo sapiens, UniProt Q9UKW6-2 1-255); conditions: protein: recombinant; tags: N-terminal GST; dsDNA, one strand shown
# T11 sequence: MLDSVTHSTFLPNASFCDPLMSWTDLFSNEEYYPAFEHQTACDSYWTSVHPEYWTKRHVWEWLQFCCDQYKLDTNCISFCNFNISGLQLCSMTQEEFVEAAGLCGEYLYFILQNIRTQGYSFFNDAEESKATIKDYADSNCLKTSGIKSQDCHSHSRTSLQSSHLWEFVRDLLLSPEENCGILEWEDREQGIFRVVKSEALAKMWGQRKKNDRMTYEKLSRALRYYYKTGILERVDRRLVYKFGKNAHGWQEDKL
# Summary of the method: as §1
# ETV3 = target: T12, ETV3 (Homo sapiens, UniProt P41162-2 1-143); conditions: protein: recombinant; tags: N-terminal GST; dsDNA, one strand shown
# T12 sequence: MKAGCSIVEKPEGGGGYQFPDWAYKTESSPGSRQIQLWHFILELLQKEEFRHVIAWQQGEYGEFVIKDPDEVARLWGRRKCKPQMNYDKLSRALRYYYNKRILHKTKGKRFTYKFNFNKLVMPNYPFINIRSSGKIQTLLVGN
# Summary of the method: as §1
# ETV6 = ETV6 (Homo sapiens, UniProt P41212 1-452); conditions: protein: recombinant; tags: N-terminal GST; dsDNA, one strand shown
# Summary of the method: as §1
# Sequence of ELF4 (Q99607 whole entry): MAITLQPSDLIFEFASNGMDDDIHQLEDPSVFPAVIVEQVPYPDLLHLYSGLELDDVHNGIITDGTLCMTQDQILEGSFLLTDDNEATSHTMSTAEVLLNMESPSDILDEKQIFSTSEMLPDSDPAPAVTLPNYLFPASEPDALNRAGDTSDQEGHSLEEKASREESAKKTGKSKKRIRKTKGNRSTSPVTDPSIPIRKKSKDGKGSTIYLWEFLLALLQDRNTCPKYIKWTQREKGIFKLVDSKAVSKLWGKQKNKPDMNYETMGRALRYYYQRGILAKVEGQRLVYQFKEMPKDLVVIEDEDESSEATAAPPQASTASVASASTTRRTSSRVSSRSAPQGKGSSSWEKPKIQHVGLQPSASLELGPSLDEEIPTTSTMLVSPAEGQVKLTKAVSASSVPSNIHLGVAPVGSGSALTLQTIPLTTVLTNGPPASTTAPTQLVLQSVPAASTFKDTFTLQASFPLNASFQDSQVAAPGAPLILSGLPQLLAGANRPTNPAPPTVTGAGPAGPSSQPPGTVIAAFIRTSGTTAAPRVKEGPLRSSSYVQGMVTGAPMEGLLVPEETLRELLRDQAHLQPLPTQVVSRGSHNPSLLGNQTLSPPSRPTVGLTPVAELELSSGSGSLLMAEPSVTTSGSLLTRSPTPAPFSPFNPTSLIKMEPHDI
# Sequence of HSF1 (Q00613 whole entry): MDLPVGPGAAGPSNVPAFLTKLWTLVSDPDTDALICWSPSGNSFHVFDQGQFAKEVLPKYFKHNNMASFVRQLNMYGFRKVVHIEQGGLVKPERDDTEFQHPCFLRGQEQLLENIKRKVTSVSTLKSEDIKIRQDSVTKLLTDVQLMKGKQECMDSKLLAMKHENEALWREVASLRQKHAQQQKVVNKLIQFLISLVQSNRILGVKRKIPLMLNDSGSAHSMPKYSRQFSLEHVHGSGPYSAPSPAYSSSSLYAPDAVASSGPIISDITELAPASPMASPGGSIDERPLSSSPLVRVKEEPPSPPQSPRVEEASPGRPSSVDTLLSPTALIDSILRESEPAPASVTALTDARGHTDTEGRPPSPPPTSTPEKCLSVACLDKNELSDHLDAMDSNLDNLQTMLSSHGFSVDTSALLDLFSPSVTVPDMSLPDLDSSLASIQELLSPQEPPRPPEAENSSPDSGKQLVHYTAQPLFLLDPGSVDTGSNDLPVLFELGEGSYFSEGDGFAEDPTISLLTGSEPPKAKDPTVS
# Sequence of ETV6 (P41212 whole entry): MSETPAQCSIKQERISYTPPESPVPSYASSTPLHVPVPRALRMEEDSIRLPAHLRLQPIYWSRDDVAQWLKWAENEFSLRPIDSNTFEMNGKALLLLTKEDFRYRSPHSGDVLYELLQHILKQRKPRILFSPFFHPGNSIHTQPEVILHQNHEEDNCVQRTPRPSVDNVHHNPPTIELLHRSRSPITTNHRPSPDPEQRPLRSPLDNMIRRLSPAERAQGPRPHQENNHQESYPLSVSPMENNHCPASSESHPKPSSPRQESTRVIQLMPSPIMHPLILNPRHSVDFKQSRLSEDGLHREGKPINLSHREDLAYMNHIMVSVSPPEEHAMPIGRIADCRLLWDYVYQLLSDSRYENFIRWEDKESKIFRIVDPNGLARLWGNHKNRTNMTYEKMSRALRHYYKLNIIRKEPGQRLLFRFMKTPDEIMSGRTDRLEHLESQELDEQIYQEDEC
# Sequence of ETV1 (P50549 whole entry): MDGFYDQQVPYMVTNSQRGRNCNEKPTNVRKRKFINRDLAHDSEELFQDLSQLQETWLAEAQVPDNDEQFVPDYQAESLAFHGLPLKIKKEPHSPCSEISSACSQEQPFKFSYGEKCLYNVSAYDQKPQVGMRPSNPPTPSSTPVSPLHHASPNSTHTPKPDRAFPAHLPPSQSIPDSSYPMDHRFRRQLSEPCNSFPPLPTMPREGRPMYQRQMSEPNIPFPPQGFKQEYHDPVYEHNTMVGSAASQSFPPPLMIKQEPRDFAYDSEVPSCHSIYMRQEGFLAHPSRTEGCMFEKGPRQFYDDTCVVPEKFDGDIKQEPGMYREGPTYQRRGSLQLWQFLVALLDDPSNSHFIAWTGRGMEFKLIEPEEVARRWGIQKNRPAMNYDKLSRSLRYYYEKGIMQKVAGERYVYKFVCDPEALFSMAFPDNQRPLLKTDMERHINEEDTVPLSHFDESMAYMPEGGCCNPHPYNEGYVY
# Sequence of CRX (O43186 whole entry): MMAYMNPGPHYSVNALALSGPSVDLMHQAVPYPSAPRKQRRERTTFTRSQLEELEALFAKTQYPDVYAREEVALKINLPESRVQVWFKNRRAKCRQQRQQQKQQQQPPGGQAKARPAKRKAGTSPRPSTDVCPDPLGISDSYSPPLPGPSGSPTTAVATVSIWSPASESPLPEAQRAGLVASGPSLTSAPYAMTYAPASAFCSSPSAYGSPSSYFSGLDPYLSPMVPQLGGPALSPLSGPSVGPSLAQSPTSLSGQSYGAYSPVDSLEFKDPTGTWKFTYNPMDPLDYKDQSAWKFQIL
# Sequence of ETV5 (P41161 whole entry): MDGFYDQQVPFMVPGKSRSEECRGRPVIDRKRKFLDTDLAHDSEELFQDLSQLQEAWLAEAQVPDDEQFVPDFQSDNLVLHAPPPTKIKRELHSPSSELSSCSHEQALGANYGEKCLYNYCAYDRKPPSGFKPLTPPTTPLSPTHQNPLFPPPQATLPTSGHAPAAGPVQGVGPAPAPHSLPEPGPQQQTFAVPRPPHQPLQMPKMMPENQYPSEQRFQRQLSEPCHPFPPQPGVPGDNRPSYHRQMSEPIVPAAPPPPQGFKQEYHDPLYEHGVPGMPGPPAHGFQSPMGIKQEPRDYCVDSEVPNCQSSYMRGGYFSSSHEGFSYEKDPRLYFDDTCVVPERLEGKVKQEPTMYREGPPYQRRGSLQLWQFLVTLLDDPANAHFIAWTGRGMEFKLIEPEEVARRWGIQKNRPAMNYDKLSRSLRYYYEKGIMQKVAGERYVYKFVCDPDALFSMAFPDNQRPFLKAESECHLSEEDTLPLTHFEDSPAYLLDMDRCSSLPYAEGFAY
sequence,measurement,setting,value
TCACTC,binding signal,FEV,"1.23 fold enrichment (6-mer frequency, TF over GST control)"
same,binding signal,ETV5,"1.19 fold enrichment (6-mer frequency, TF over GST control)"
same,binding signal,HSF1,"1.11 fold enrichment (6-mer frequency, TF over GST control)"
same,binding signal,SPIC,"1.3 fold enrichment (6-mer frequency, TF over GST control)"
same,binding signal,ELF4,"1.24 fold enrichment (6-mer frequency, TF over GST control)"
same,binding signal,ELK4,"1.34 fold enrichment (6-mer frequency, TF over GST control)"
same,binding signal,ETV2,"1.35 fold enrichment (6-mer frequency, TF over GST control)"
same,binding signal,ELF3,"1.26 fold enrichment (6-mer frequency, TF over GST control)"
same,binding signal,CRX,"1.05 fold enrichment (6-mer frequency, TF over GST control)"
same,binding signal,ETV1,"1.18 fold enrichment (6-mer frequency, TF over GST control)"
same,binding signal,ERF,"1.27 fold enrichment (6-mer frequency, TF over GST control)"
same,binding signal,ETV3L,"1.16 fold enrichment (6-mer frequency, TF over GST control)"
same,binding signal,ETS2,"1.23 fold enrichment (6-mer frequency, TF over GST control)"
same,binding signal,SPDEF,"1.12 fold enrichment (6-mer frequency, TF over GST control)"
same,binding signal,ETV7,"1.2 fold enrichment (6-mer frequency, TF over GST control)"
same,binding signal,ELF5,"1.1 fold enrichment (6-mer frequency, TF over GST control)"
same,binding signal,ETV3,"1.22 fold enrichment (6-mer frequency, TF over GST control)"
same,binding signal,ETV6,"1.19 fold enrichment (6-mer frequency, TF over GST control)"
